The list is not random: actives were taken first. Their share in the collection is about 2.1%.
APP 5UTR inh: APP translation inhibition | SH-SY5Y APP 5'UTR-luciferase reporter, luminescence | inhibition, % at 2 µM | 190,000 tested, 0.82% active;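 active means inhibition above a set limit, derived from the sample mean plus 3 SD, cut at about 45% in these data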
BaF3 parental: reduces parental Ba/F3 cell viability, JAK2V617F counter-screen; CellTiter-Glo ATP luminescence; inhibition, % at 5.6 µM; 220,000 tested, 1.1% active; AID 1486;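 active means inhibition above a per-campaign cutoff, the mean inhibition of all tested compounds plus 3 SD, cut at about 27% in these data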
aSyn 5UTR inh: MLPCN primary screen, SNCA 5' untranslated region. 300,000 tested, 0.82% active. alpha-synuclein 5'UTR reporter, inhibitor activity. inhibition, % (tested at 7.5 µM); in the data active means inhibition above about 60%;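 further: H4 neuroglioblastoma cells stably carrying SNCA 5'UTR luciferase fusion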
IEC-6 tox: IEC-6 cytotoxicity, counter-screen for KLF5 inhibitors. 290,000 tested, 0.78% active. AID 1825. inhibition, % at 5 µM. luminescence viability; in the data active means inhibition above about 22%
Ba/F3 V617F tox: reduce viability of Ba/F3 cells dependent on JAK2V617F. Ba/F3 EpoR-JAK2V617F viability, ATP luminescence. inhibition, % at 5.6 µM. 220,000 tested, 1.1% active;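 active means inhibition above the campaign mean plus 3 SD over all tested compounds, cut at about 24% in these data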;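 further: cytokine-independent growth of Ba/F3 cells driven by EpoR plus mutant JAK2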
KLF5 inh: kruppel-like factor 5 inhibition | 290,000 tested, 0.23% active | inhibition, % at 5 µM | AID 1700 | DLD-1 KLF5 promoter-luciferase reporter, luminescence;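 active means inhibition above a per-plate limit of that plate's mean compound inhibition plus 3 SD, cut at about 60% in these data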;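 further: higher means less KLF5 promoter-driven luciferase light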
BaF3 parental 2: parental Ba/F3 viability inhibition for JAK2V617F counter-screen. shares compounds with Ba/F3 V617F tox. CellTiter-Glo luminescence; cells kept alive by added IL-3. inhibition, % at 5.6 µM. 580 tested, 31% active. AID 1520;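 active means cell growth inhibition above the hit limit set in the earlier mutant JAK2 cell screen, cut at about 27% in these data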
JAK2V617F confrm: confirmation: loss of viability in JAK2V617F-dependent Ba/F3 cells. shares compounds with Ba/F3 V617F tox. 580 tested, 66% active. inhibition, % at 5.6 µM. AID 1521. Ba/F3 EpoR-JAK2V617F viability, CellTiter-Glo luminescence;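 active means mean inhibition above the hit cutoff derived in the earlier primary screen, cut at about 25% in these data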;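 further: higher means lower luminescence from reduced cell ATP and viability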
Of the large screens only hits and unclear results are named; the others gave an inactive call (follow-up assays come after a bar, where shown).

COC(=O)N(C)c1nc2ccccc2s1	none
COc1ccc(N(C(=O)c2ccco2)C(C(=O)NC2CCCCC2)c2cccs2)cc1OC (configuration not stated)	none
COc1ccc(C=O)cc1OS(=O)(=O)c1ccc(NC(C)=O)cc1	none
Cc1oc(-c2ccc(Cl)cc2)nc1CS(=O)CC(=O)NC1CCCC1 (configuration not stated)	none (no result: APP 5UTR inh, BaF3 parental, Ba/F3 V617F tox)
C/C(CC(=O)Nc1ccccn1)=N\NC(=O)c1ccccc1	none
COc1ccc(C(=O)NC2CCCc3ccccc32)cc1OC1CCN(C(C)=O)CC1 (configuration not stated)	none (no result: APP 5UTR inh, BaF3 parental, Ba/F3 V617F tox)
CCOc1ccc(NC(C)=O)cc1	none (no result: APP 5UTR inh, BaF3 parental, Ba/F3 V617F tox)
N#Cc1ccc(C(=O)NNC(=O)c2ccncc2)cc1	none (no result: APP 5UTR inh, BaF3 parental, Ba/F3 V617F tox)
CCOc1ccc(NC(=O)Nc2cc(OCC(F)(F)F)cc(OCC(F)(F)F)c2)cc1	none
CC(C)(C)SCCNS(=O)(=O)c1ccccc1	Ba/F3 V617F tox 99 | BaF3 parental 2 inactive | JAK2V617F confrm inactive
Cc1ccc(C)c(C(=O)COC(=O)Cn2c(C)csc2=O)c1	none (no result: APP 5UTR inh, BaF3 parental, Ba/F3 V617F tox)
CCC(=O)NC(NC(=S)Nc1cccc2cccnc12)C(Cl)(Cl)Cl (configuration not stated)	none
CCCCN(CC)Cc1ccc(CNC(=O)Nc2ccc(F)cc2)o1	Ba/F3 V617F tox 48 | BaF3 parental 2 inactive | JAK2V617F confrm 39
O=C(O)C1CCC(N2C(=O)c3c(Cl)c(Cl)c(Cl)c(Cl)c3C2=O)CC1 (configuration not stated)	none (no result: APP 5UTR inh, BaF3 parental, Ba/F3 V617F tox)
O=C(Nc1ccc(C(=O)NCCCN2CCN(c3ccccc3)CC2)cc1)C1=CSCCO1	none (no result: APP 5UTR inh, BaF3 parental, Ba/F3 V617F tox)
COc1ccc(Nc2nc(N3CCN(S(=O)(=O)N(C)C)CC3)nc3ccccc23)cc1	none (no result: APP 5UTR inh, BaF3 parental, Ba/F3 V617F tox)
N=c1c2c(n(Cc3ccc([N+](=O)[O-])cc3)c3c1CCC3)CCCC2	none
CCCOc1ccc(Cc2nc(N)nc(N)n2)cc1	Ba/F3 V617F tox 39.8 | BaF3 parental 2 inactive | JAK2V617F confrm inactive
Cn1c(-c2ccccn2)[n+](C)c2ccccc21	none
CC1=CC(=C2C(=O)c3ccccc3C2=O)C=C(C)O1	none
O=C(NC1C=CS(=O)(=O)C1)c1sc2ccccc2c1Cl (configuration not stated)	Ba/F3 V617F tox 27 | BaF3 parental 2 inactive | JAK2V617F confrm 59
Cc1ccccc1CS(=O)(=O)c1nnc([C@H](CC(C)C)NC(=O)OC(C)(C)C)o1	Ba/F3 V617F tox 47 | BaF3 parental 2 inactive | JAK2V617F confrm 55
COc1ccc(-c2cc(C(=O)N/N=C/c3ccc(OC)c(COCC(F)(F)C(F)F)c3)c3ccccc3n2)c(OC)c1	Ba/F3 V617F tox 49 | BaF3 parental 2 inactive | JAK2V617F confrm inactive
COC(=O)c1cn(NC(=O)c2cc([N+](=O)[O-])ccc2F)c(=O)c2ccccc12	Ba/F3 V617F tox 36 | BaF3 parental 2 41 | JAK2V617F confrm 97
COc1ccc(N2CCc3c(C)nc4c(OC)cc(OC)cc4c32)c(OC)c1	Ba/F3 V617F tox 48.0 | BaF3 parental 2 inactive | JAK2V617F confrm 64.3
CC(=O)c1cccc(N(CC(=O)NC2CCCCC2)C(=O)CCC(=O)Nc2nc(C)cs2)c1	none (no result: APP 5UTR inh, BaF3 parental, Ba/F3 V617F tox)
OC1(c2ccc(Cl)c(Cl)c2)C[n+]2ccccc2N1Cc1ccccc1 (configuration not stated)	Ba/F3 V617F tox 34 (no result: APP 5UTR inh) | BaF3 parental 2 inactive | JAK2V617F confrm 48
CC(C)NC(=O)c1ccc(CN2CCc3ccccc3C2)cc1	none (no result: APP 5UTR inh, BaF3 parental, Ba/F3 V617F tox)
Cc1cc(C)c2nc(SCC(=O)N3CC(=O)Nc4ccccc43)c(C#N)cc2c1	APP 5UTR inh 95.9, aSyn 5UTR inh 66.6, Ba/F3 V617F tox 66.8 | BaF3 parental 2 96.6 | JAK2V617F confrm 98.5
C1=C(c2ccccc2)Nc2ccccc2N=C1c1ccccc1	Ba/F3 V617F tox 102 | BaF3 parental 2 inactive | JAK2V617F confrm inactive
COC(=O)CCCCCCCCCC[N+]1(C)CCCCC1	none
CCOc1ccc(-c2cc(CCCC(=O)NCCc3ccc(OC)c(OC)c3OC)no2)cc1	aSyn 5UTR inh inconclusive
COC(=O)/C=C/c1ccc(OC(=O)OC)c(OC(=O)OC)c1	Ba/F3 V617F tox 30 | BaF3 parental 2 inactive | JAK2V617F confrm 82
Cc1ccc(CSc2[nH]c(=O)ncc2C)cc1	none (no result: APP 5UTR inh, BaF3 parental, Ba/F3 V617F tox)
Cn1ncc(Cl)c1C(=O)N1CCN(S(=O)(=O)c2ccc(Cl)s2)CC1	none (no result: APP 5UTR inh, BaF3 parental, Ba/F3 V617F tox)
CC(=O)N(c1nnc(-c2cccc(C)c2)s1)C1CCCC1	none (no result: APP 5UTR inh, BaF3 parental, Ba/F3 V617F tox)
COc1cccc(C(=O)NCC(=O)N2CCC3(CC2)NCCc2[nH]cnc23)c1OC	none (no result: APP 5UTR inh, BaF3 parental, Ba/F3 V617F tox)
CCc1nc(N=C(N)N)nc2ccccc12	Ba/F3 V617F tox 28 | BaF3 parental 2 inactive | JAK2V617F confrm 53
CCCCOc1ccccc1C1C(C(=O)OC)=CN(CC)C=C1C(=O)OC	Ba/F3 V617F tox 28.9 | BaF3 parental 2 29.7 | JAK2V617F confrm 35.1
COc1cc(S(=O)(=O)n2cnc3ccccc32)ccc1Br	none (no result: APP 5UTR inh, BaF3 parental, Ba/F3 V617F tox)
COc1cccc(COc2ccc3c(C)cc(=O)oc3c2)c1	none (no result: APP 5UTR inh, BaF3 parental, Ba/F3 V617F tox)
CC(=O)Oc1ccc(Cl)cc1/C=C/c1cc(OC(C)=O)c2ccccc2n1	Ba/F3 V617F tox 24 | BaF3 parental 2 30 | JAK2V617F confrm 48
CC(C)(C)SCCNS(=O)(=O)c1ccc2ccccc2c1	none
COc1ccc(N=c2cc(-c3ccc(OC)cc3)oc3ccccc23)cc1	none
O=S(=O)(CCSc1nc2ccccc2s1)c1nc2ccccc2s1	Ba/F3 V617F tox 40.4 | BaF3 parental 2 35.6 | JAK2V617F confrm 99.9
CC(C)(C)OC(=O)N[C@@H](Cc1ccccc1)c1nnc(S(=O)(=O)Cc2cccc(F)c2)o1	APP 5UTR inh 53, Ba/F3 V617F tox 44 | BaF3 parental 2 inactive | JAK2V617F confrm 72
CCN(CC)c1ccc2c(c1)OC(N)=C(C#N)C2c1cccnc1 (configuration not stated)	APP 5UTR inh 94, aSyn 5UTR inh 75, Ba/F3 V617F tox 83 | BaF3 parental 2 78 | JAK2V617F confrm 98
Cn1cccc1/C=N\NC(=O)c1cncc(Br)c1	none (no result: APP 5UTR inh)
CC(=O)C1=C(O)CC(C)(C)CC1=NCCc1nc2ccccc2[nH]1	Ba/F3 V617F tox 102 | BaF3 parental 2 inactive | JAK2V617F confrm inactive
CCOC(=O)Nc1ccc2c(c1)N(C(=O)CCN1CCOCC1)c1ccccc1S2=O (configuration not stated)	Ba/F3 V617F tox 41 | BaF3 parental 2 inactive | JAK2V617F confrm inactive
COc1ccc(/C=C/C(=O)c2cc(F)ccc2OC(=O)c2ccccc2C)cc1OC	APP 5UTR inh 96.7, aSyn 5UTR inh 82.1, IEC-6 tox 88.5, Ba/F3 V617F tox 38.6, KLF5 inh 67.7 | BaF3 parental 2 28.8 | JAK2V617F confrm 97.3
CC1CCN(CCCNC(=O)c2cc3c(Cl)nc4ccccc4c3s2)CC1	Ba/F3 V617F tox 34 | BaF3 parental 2 inactive | JAK2V617F confrm 71
Cc1cc(NC(=O)c2sccc2C)n(-c2nc3ccccc3[nH]2)n1	Ba/F3 V617F tox 84 | BaF3 parental 2 inactive | JAK2V617F confrm inactive

Screens as filed in PubChem.
